Structures can show the parent of a compound that is named as a salt.
tested on: Klebsiella aerogenes DSM 30053; assay: growth (OD595) fold change vs plate DMSO controls (fold change (ratio)); higher = more growth; conditions: incubation time: 27 h, anaerobic, 37 °C
Outline: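 Absorbance at 595 nm was read after shaking the anaerobic mGAM cultures, which had grown in 96-well plates for 27 h at 37 °C. After blank subtraction and background correction against 20 µM compound solutions in water, a calibration factor of 5 gave OD values. Growth is the fold change against the median of the plate's DMSO controls. Values are the mean of 2 biological replicates, with fold changes above 1.5 set to NA.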

Compound	growth
CC(=O)CCCCn1c(=O)c2c(ncn2C)n(C)c1=O [Pentoxifylline] (20 µM)	1.06
CCN(CC)CCOC(=O)C1(C2CCCCC2)CCCCC1 [Dicyclomine hydrochloride] (20 µM)	0.998
CC(=O)OCC(=O)[C@@]1(O)[C@H](C)C[C@H]2[C@@H]3CCC4=CC(=O)C=C[C@]4(C)[C@@]3(F)[C@@H](O)C[C@@]21C [Dexamethasone acetate] (20 µM)	0.986
Cc1nc2n(c(=O)c1CCN1CCC(c3noc4cc(F)ccc34)CC1)CCCC2O (centres undefined) [Paliperidone] (20 µM)	0.982
O=C(Nc1cccc2c(=O)cc(-c3nnn[nH]3)oc12)c1ccc(OCCCCc2ccccc2)cc1 [Pranlukast] (20 µM)	0.999
CCC(Cc1c(I)cc(I)c(N)c1I)C(=O)O (centres undefined) [Iopanoic acid] (20 µM)	1
C/C(=C\C(=O)OCCCCCCCCC(=O)O)C[C@@H]1OC[C@H](C[C@@H]2O[C@H]2[C@@H](C)[C@H](C)O)[C@@H](O)[C@H]1O [Mupirocin] (20 µM)	0.631
CC(Oc1c(Cl)cccc1Cl)C1=NCCN1 (centres undefined) [Lofexidine] (20 µM)	1.06
CCOc1ccc(NC(=O)CC(C)O)cc1 (centres undefined) [Bucetin] (20 µM)	0.995
CN(C)CCc1c[nH]c2ccc(Cn3cncn3)cc12 [Rizatriptan benzoate] (20 µM)	1.02
CC(C)OC(=O)C(C(=O)OC(C)C)=C1SC=CS1 [Malotilate] (20 µM)	1.08
CC1CS(=O)(=O)CCN1/N=C/c1ccc([N+](=O)[O-])o1 (centres undefined) [Nifurtimox] (20 µM)	0.924
CC(=O)OCC(=O)[C@@]12OC3(CCCC3)O[C@@H]1C[C@H]1[C@@H]3CCC4=CC(=O)C=C[C@]4(C)[C@@]3(F)[C@@H](O)C[C@@]12C [Amcinonide] (20 µM)	1.02
OC[C@H]1O[C@@H](c2ccc(Cl)c(Cc3ccc(O[C@H]4CCOC4)cc3)c2)[C@H](O)[C@@H](O)[C@@H]1O [Empagliflozin] (20 µM)	1
CC(CN(C)C)CN1c2ccccc2Sc2ccccc21 (centres undefined) [Trimeprazine tartrate] (20 µM)	1.07
CCC(=O)O[C@]1(C(=O)SCF)[C@H](C)C[C@H]2[C@@H]3C[C@H](F)C4=CC(=O)C=C[C@]4(C)[C@@]3(F)[C@@H](O)C[C@@]21C [Fluticasone propionate] (20 µM)	1.03
OC[C@H]1O[C@@H](n2cnc3cncnc32)[C@H](O)[C@@H]1O [Nebularine] (20 µM)	1.01
C=C1[C@H](CO)[C@@H](O)C[C@@H]1n1cnc2c(=O)[nH]c(N)nc21 [Entecavir] (20 µM)	1.04
O=C1CN(/N=C/c2ccc(-c3ccc([N+](=O)[O-])cc3)o2)C(=O)N1 [Dantrolene sodium salt] (20 µM)	0.993
CN1CCCN=C1/C=C/c1cccs1 [Pyrantel tartrate] (20 µM)	1.1
C[C@H](CCc1ccccc1)NC[C@H](O)c1ccc(O)c(C(N)=O)c1 [Dilevalol] (20 µM)	1.11
CN1CCC(=C2c3ccccc3CCc3sccc32)CC1 [Pizotifen malate] (20 µM)	0.982
CCOC(=O)c1ccc(C#Cc2ccc3c(c2)C(C)(C)CCS3)nc1 [Tazarotene] (20 µM)	0.961
CCC(=O)OCC(=O)[C@@]1(OC(=O)CC)[C@@H](C)C[C@H]2[C@@H]3CCC4=CC(=O)C=C[C@]4(C)[C@@]3(Cl)[C@@H](O)C[C@@]21C [Beclomethasone dipropionate] (20 µM)	1.04
CC1=NN(c2ccccc2)C(=O)C1 [Edaravone] (20 µM)	1.02
CO/N=C(\C(=O)N[C@@H]1C(=O)N2C(C(=O)OCOC(=O)C(C)(C)C)=C(/C=C\c3scnc3C)CS[C@H]12)c1csc(N)n1 [Cefditoren Pivoxil] (20 µM)	1.03
Nc1ncnc2c1ncn2[C@@H]1O[C@H](CO)[C@@H](O)[C@@H]1O [Vidarabine] (20 µM)	0.99
O=C(O)c1ccccc1Nc1cccc(C(F)(F)F)c1 [Flufenamic acid] (20 µM)	1.07
CCc1ccc(CCOc2ccc(CC3SC(=O)NC3=O)cc2)nc1 (centres undefined) [Pioglitazone] (20 µM)	0.988
